Reference: the supplement of paper PMC10849652
Of roughly 8,800 targets only a part is listed; those with a hit were picked by preference. About 0.5% of all pairs of compound and target were hits. A number with no mark means an inactive call.

Tests used:
Experiment in all cases: log2 fold change, soluble protein after heating vs DMSO (PISA); higher = thermal stabilisation; K562 lysate, 10 uM; active = over 0.2 and 3.5 SD of the protein, either way, in both replicates (recomputed)
vemurafenib = compound: CCCS(=O)(=O)Nc1ccc(F)c(C(=O)c2c[nH]c3ncc(-c4ccc(Cl)cc4)cc23)c1F [vemurafenib]
Procedure, shortened: (§1)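 Quantification was by TMTpro 16plex LC-MS/MS with equalised channel sums, applied to the supernatant after 21,000xg for 90 min. Samples were crude K562 extract at 1 mg/mL protein in PBS pH 7.4 with 1 mM MgCl2, treated with 10 μM compound for 30 min, heated for 3 min across 48°C-58°C, pooled and brought to 0.5% NP-40 at 4°C. Values are log-two fold changes in thermal stability relative to solvent controls, from duplicates.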

[1] = compound: CCCS(=O)(=O)Nc1ccc(F)c(C(=O)c2c[nH]c3ncc(Cl)cc23)c1F
Procedure, shortened: as §1

barasertib = compound: CCN(CCCOc1ccc2c(Nc3cc(CC(=O)Nc4cccc(F)c4)[nH]n3)ncnc2c1)CCOP(=O)(O)O [barasertib]
Procedure, shortened: as §1

[2] = compound: CC[C@@H]1C(=O)N(C)c2cnc(Nc3ccc(C(=O)NC4CCN(C)CC4)cc3OC)nc2N1C1CCCC1
Procedure, shortened: as §1

volasertib = compound: CC[C@@H]1C(=O)N(C)c2cnc(Nc3ccc(C(=O)N[C@H]4CC[C@H](N5CCN(CC6CC6)CC5)CC4)cc3OC)nc2N1C(C)C [volasertib]
Procedure, shortened: as §1

[3] = compound: CCn1c(C(=O)N(C2CC2)C2CC2)cc2c3c(ncn3C)c(Nc3cc(C)n(C)n3)nc21
Procedure, shortened: as §1

[4] = compound: CCn1cc(-c2ccnc3[nH]c(-c4cccc(CN(C)C)c4)cc23)c(-c2ccc(NC(=O)N(C)C)cc2)n1
Procedure, shortened: as §1

[5] = compound: CN1CCC(CNc2ccc3ncc(-c4cccc(OC(F)(F)F)c4)n3n2)CC1
Procedure, shortened: as §1

saracatinib = compound: CN1CCN(CCOc2cc(OC3CCOCC3)c3c(Nc4c(Cl)ccc5c4OCO5)ncnc3c2)CC1 [saracatinib]
Procedure, shortened: as §1

sotrastaurin = compound: CN1CCN(c2nc(C3=C(c4c[nH]c5ccccc45)C(=O)NC3=O)c3ccccc3n2)CC1 [sotrastaurin]
Procedure, shortened: as §1

alvocidib = compound: CN1CC[C@H](c2c(O)cc(O)c3c(=O)cc(-c4ccccc4Cl)oc23)[C@H](O)C1 [alvocidib]
Procedure, shortened: as §1

Tubastatin A = compound: CN1CCc2c(c3ccccc3n2Cc2ccc(C(=O)NO)cc2)C1 [Tubastatin A]
Procedure, shortened: as §1

[6] = compound: CNC(=O)C1=CC=CC=C1NC2=NC(=NC=C2Cl)NC3=C(C=C(C=C3)N4CCOCC4)OC
Procedure, shortened: as §1

defactinib = compound: CNC(=O)c1ccc(Nc2ncc(C(F)(F)F)c(NCc3nccnc3N(C)S(C)(=O)=O)n2)cc1 [defactinib]
Procedure, shortened: as §1

[7] = compound: CNc1nc(-c2ccc3c(N)n[nH]c3c2)cc(N2C[C@@H](C(=O)NC3CCCCC3)CC[C@H]2C)n1
Procedure, shortened: as §1

encorafenib = compound: COC(=O)N[C@@H](C)CNc1nccc(-c2cn(C(C)C)nc2-c2cc(Cl)cc(NS(C)(=O)=O)c2F)n1 [encorafenib]
Procedure, shortened: as §1

[8] = compound: COC(=O)[C@H](CCSC)NC(=O)C1=C(C=C(C=C1)NC[C@H](CS)N)C2=CC=CC=C2
Procedure, shortened: as §1

alisertib = compound: COc1cc(Nc2ncc3c(n2)-c2ccc(Cl)cc2C(c2c(F)cccc2OC)=NC3)ccc1C(=O)O [alisertib]
Procedure, shortened: as §1

[9] = compound: COc1cc2nc(-c3cc(F)ccc3O)nc(N[C@@H]3CNC[C@H]3C(C)(C)O)c2cc1OC
Procedure, shortened: as §1

gefitinib = compound: COc1cc2ncnc(Nc3ccc(F)c(Cl)c3)c2cc1OCCCN1CCOCC1 [gefitinib]
Procedure, shortened: as §1

UniProt Q9Y4B4, sequence (Q9Y4B4 whole entry, looked up): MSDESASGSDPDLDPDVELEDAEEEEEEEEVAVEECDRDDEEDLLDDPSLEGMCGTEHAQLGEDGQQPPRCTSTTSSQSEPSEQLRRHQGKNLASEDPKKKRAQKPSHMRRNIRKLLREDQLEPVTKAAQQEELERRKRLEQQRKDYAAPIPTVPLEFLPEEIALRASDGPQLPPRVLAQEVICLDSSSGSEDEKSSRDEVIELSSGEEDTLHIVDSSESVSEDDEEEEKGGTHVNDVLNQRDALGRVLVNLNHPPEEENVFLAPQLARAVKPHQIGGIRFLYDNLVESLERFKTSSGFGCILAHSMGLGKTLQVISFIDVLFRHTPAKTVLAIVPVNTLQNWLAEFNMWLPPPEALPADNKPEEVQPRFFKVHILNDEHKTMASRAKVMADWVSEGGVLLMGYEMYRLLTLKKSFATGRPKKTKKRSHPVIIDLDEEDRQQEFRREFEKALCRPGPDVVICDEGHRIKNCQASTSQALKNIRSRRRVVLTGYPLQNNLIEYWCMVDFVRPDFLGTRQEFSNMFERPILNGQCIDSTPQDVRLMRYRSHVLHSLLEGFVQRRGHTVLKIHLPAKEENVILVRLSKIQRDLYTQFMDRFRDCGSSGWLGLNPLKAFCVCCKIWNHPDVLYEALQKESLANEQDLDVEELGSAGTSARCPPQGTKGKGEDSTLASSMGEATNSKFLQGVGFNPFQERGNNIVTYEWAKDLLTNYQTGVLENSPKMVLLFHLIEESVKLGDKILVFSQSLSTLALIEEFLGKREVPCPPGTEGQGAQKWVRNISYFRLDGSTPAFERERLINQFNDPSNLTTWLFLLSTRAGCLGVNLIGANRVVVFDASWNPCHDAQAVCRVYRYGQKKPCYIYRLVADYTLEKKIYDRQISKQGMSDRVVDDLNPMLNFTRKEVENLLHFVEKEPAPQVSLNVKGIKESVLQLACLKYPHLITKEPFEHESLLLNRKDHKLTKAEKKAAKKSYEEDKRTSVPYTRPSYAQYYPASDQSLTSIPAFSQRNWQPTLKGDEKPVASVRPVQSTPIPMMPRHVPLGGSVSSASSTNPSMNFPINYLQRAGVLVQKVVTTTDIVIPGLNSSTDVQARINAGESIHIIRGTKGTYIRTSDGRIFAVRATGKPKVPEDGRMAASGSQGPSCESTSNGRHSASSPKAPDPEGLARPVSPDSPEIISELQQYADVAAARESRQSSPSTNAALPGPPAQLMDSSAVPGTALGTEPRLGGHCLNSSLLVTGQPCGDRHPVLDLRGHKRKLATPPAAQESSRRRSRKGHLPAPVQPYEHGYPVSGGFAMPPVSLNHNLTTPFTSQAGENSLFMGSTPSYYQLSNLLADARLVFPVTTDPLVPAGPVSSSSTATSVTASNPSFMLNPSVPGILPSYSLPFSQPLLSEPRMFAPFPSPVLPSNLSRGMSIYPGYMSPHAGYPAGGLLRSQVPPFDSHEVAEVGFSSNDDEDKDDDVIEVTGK
UniProt O60518, sequence (O60518 whole entry, looked up): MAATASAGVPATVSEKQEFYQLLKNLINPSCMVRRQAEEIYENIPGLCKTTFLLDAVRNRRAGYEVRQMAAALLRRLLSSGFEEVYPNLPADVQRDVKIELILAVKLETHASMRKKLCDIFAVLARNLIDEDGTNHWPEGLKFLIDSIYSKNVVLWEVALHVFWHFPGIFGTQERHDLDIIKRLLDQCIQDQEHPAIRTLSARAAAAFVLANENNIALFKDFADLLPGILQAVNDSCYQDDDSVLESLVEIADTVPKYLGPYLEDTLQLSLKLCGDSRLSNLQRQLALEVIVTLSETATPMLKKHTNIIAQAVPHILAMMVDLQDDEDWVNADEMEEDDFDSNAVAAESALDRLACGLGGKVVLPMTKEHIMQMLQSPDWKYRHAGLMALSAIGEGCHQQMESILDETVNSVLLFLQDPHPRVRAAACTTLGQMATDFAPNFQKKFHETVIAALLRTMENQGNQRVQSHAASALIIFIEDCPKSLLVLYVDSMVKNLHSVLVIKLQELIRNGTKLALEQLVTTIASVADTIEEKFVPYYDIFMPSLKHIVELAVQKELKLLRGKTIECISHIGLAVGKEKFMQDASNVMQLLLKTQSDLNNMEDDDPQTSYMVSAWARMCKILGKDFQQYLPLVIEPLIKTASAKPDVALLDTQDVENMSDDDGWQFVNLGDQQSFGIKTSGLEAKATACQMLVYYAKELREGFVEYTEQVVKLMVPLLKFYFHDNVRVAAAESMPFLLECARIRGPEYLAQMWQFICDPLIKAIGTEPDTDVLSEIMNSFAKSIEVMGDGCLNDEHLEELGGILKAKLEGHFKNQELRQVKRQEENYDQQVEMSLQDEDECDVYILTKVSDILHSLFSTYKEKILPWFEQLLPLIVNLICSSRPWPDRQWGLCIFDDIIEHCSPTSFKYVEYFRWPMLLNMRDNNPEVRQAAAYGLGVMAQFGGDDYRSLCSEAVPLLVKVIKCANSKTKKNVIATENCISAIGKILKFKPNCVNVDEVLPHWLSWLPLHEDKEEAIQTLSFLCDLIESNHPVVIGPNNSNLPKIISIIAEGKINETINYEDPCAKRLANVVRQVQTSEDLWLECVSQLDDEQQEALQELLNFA
UniProt Q6NUM9, sequence (Q6NUM9 whole entry, looked up): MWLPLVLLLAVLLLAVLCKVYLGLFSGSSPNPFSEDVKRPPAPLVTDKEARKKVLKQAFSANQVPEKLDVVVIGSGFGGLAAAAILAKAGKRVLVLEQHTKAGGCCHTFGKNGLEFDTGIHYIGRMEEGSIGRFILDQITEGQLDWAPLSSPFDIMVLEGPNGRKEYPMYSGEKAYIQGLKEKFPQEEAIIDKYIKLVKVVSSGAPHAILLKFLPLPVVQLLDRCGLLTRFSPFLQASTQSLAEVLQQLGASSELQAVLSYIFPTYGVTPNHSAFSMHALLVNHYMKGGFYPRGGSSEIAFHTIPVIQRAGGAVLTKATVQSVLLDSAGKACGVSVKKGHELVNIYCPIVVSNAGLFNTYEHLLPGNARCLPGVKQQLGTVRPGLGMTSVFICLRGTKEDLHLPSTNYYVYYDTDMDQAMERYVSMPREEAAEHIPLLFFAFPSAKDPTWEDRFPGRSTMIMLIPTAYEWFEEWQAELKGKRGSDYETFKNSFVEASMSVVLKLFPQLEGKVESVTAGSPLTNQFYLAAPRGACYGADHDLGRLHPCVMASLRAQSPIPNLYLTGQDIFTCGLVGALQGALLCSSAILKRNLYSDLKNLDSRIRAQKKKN
UniProt Q8NC42, sequence (Q8NC42 whole entry, looked up): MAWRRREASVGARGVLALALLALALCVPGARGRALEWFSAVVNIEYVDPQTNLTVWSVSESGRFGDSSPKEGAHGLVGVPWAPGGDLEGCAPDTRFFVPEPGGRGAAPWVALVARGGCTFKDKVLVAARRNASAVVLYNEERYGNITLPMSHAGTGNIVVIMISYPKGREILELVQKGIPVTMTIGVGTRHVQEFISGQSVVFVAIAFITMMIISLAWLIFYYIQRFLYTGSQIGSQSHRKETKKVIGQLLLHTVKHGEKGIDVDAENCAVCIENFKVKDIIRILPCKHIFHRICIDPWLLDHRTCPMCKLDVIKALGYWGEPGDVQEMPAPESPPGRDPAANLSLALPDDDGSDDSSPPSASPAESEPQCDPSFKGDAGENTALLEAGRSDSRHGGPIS
UniProt Q00765, sequence (Q00765 whole entry, looked up): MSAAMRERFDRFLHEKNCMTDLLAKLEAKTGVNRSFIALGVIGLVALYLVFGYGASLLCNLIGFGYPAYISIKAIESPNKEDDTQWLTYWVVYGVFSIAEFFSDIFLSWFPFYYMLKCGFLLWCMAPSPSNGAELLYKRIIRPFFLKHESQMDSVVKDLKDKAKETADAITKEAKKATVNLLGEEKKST
UniProt P53805, sequence (P53805 whole entry, looked up): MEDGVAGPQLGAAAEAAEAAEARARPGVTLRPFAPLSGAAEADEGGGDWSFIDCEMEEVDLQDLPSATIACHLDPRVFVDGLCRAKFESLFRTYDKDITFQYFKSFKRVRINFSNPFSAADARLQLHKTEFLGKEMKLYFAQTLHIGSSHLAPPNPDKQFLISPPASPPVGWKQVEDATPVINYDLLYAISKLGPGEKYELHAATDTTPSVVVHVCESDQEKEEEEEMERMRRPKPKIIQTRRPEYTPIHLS
UniProt P61224, sequence (P61224 whole entry, looked up): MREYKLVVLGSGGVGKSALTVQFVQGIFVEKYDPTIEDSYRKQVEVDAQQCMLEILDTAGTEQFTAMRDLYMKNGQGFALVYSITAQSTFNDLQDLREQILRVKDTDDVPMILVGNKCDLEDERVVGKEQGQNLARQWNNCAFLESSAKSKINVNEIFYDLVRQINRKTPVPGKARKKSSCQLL
UniProt Q99496, sequence (Q99496 whole entry, looked up): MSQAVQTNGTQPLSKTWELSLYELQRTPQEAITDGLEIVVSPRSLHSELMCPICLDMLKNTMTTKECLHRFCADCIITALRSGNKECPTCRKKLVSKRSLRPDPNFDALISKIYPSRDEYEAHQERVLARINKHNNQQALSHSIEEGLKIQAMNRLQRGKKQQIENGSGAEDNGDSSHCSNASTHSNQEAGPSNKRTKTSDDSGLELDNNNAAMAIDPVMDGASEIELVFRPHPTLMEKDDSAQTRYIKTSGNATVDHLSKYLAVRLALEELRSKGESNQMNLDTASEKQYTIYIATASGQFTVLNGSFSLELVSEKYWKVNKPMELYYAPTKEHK
UniProt Q96HR9, sequence (Q96HR9 whole entry, looked up): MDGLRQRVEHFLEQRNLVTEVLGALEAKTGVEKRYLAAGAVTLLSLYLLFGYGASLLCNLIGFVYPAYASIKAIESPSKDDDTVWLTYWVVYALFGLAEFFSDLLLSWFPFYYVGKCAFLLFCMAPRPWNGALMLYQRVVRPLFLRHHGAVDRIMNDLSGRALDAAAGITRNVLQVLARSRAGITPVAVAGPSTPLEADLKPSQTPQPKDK
UniProt Q9BUV8, sequence (Q9BUV8 whole entry, looked up): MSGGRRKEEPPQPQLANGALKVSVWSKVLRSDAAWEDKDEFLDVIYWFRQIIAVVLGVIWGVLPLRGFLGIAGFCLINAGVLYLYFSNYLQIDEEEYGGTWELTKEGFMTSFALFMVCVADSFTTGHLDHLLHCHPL

Target | log2 fold change (vemurafenib) | log2 fold change [1] | log2 fold change (barasertib) | log2 fold change [2] | log2 fold change (volasertib) | log2 fold change [3] | log2 fold change [4] | log2 fold change [5] | log2 fold change (saracatinib) | log2 fold change (sotrastaurin) | log2 fold change (alvocidib) | log2 fold change (Tubastatin A) | log2 fold change [6] | log2 fold change (defactinib) | log2 fold change [7] | log2 fold change (encorafenib) | log2 fold change [8] | log2 fold change (alisertib) | log2 fold change [9] | log2 fold change (gefitinib)
SERPINI1 (UniProt Q99574) | 0.027 | 0.008 | -0.006 | 0.024 | -0.001 | 0.03 | 0.001 | 0.069 | 0 | 0.016 | -0.031 | 0.015 | -0.001 | 0.019 | -0.042 | 0.02 | -0.074 | -0.064 | 0.013 | 0.048
RETSAT (UniProt Q6NUM9) | 0.115 | 0.039 | 0.076 | 0 | -0.087 | -0.297 | -0.318 | 0.116 | 0.108 | -0.119 | -0.114 | 0.179 | -0.071 | -0.045 | 0.402 | 0.079 | 0.025 | – | -0.059 | –
RPS6KA3 (UniProt P51812) | 0.031 | 0.005 | -0.003 | – | -0.026 | 0.133 | -0.014 | 0.093 | 0.078 | 0.037 | 0.306 | -0.151 | – | 0.433 (active) | -0.017 | -0.107 | 0.056 | – | 0.049 | -0.025
REEP6 (UniProt Q96HR9) | 0.072 | 0.021 | 0.093 | -0.022 | 0.077 | 0 | -0.358 (active) | 0.072 | 0.094 | 0.017 | -0.089 | 0.045 | 0.02 | 0.056 | -0.013 | 0.076 | -0.025 | 0.032 | -0.036 | -0.175
RNF149 (UniProt Q8NC42) | -0.026 | -0.15 | 0.026 | – | -0.063 | -0.162 | 0.343 | 0.02 | 0.021 | -0.081 | -0.038 | -0.047 | 0.02 | 0.028 | 0.004 | – | – | -0.483 (active) | -0.059 | -0.075
RNASEH2B (UniProt Q5TBB1) | -0.008 | 0.034 | -0.035 | -0.056 | -0.044 | -0.001 | 0.026 | -0.101 | -0.022 | 0.062 | 0.05 | -0.046 | -0.003 | 0.092 | -0.021 | 0.035 | 0.338 (active) | -0.031 | -0.038 | -0.031
RAD54L2 (UniProt Q9Y4B4) | 0.159 | 0.081 | -0.032 | -0.201 | -0.072 | – | -0.149 | 0 | 0.078 | -0.061 | 0.007 | – | -0.065 | -0.013 | 0.093 | 0.102 | 0.153 | 0.141 | -0.088 | 0.045
RAP1B (UniProt P61224) | 0.006 | 0.008 | 0.054 | 0.061 | 0.018 | -0.037 | 0.372 (active) | -0.035 | 0.002 | 0.005 | 0.039 | 0.05 | 0.005 | 0.02 | 0.025 | 0.011 | -0.034 | 0.015 | 0.057 | -0.054
RCAN1 (UniProt P53805) | 0.028 | 0.061 | 0.034 | -0.022 | -0.026 | -0.06 | -0.024 | 0.041 | 0.025 | -0.056 | -0.003 | -0.118 | 0.052 | 0.006 | 0.079 | 0.065 | 0.035 | -0.02 | 0.019 | -0.038
RANBP6 (UniProt O60518) | 0.008 | 0.025 | 0.013 | -0.016 | 0.013 | 0.068 | -0.045 | 0.06 | -0.038 | 0.002 | -0.033 | -0.07 | 0.008 | 0.047 | 0.014 | -0.027 | 0.057 | 0.063 | 0.046 | 0.008
RDX (UniProt P35241) | 0 | -0.008 | 0.003 | 0.016 | 0.017 | -0.018 | 0.712 (active) | -0.109 | -0.018 | -0.013 | 0.116 | 0.042 | -0.002 | -0.009 | 0.034 | -0.047 | -0.033 | -0.018 | 0 | 0.013
REEP5 (UniProt Q00765) | -0.008 | -0.006 | -0.008 | 0.073 | 0.023 | 0.027 | -0.051 | 0.026 | 0.017 | -0.02 | -0.054 | -0.004 | -0.056 | 0.04 | 0.035 | 0.001 | 0.263 (active) | -0.009 | 0.001 | -0.092
RNF213, A0A0A0MTC1 | 0.017 | 0.025 | 0.076 | -0.038 | -0.077 | 0.027 | -0.05 | -0.053 | 0.027 | 0.043 | -0.003 | -0.081 | 0.023 | -0.02 | -0.04 | 0.054 | -0.061 | 0.013 | 0.012 | -0.012
RAB5IF isoform 5 (UniProt Q9BUV8) | -0.075 | 0.129 | 0.142 | -0.03 | -0.398 | – | 0.928 (active) | -0.362 | 0.009 | – | 0.249 | – | 0 | -0.032 | -0.011 | 0.04 | -0.125 | 0.15 | -0.011 | 0.131
RNF2 (UniProt Q99496) | -0.03 | – | – | -0.03 | – | 0.061 | 0.557 (active) | -0.399 (active) | -0.004 | -0.002 | 0.359 | -0.008 | 0.067 | 0.034 | 0.018 | 0.054 | -0.076 | -0.125 | – | -0.038
RFNG (UniProt Q9Y644) | – | – | – | – | – | – | – | – | – | – | – | – | – | – | – | – | – | -0.003 | – | 0.424
RUFY2 isoform 1 (UniProt Q8WXA3) | 0.01 | – | -0.206 | 0.038 | – | -0.026 | -0.009 | -0.178 | – | 0.001 | 0.01 | 0.074 | – | 0.066 | – | 0.13 | -0.031 | 0.003 | – | 0.053
SEC16A isoform 3 (UniProt O15027) | – | – | – | – | – | 0.231 | – | – | 0.068 | – | – | -0.008 | – | – | 0.023 | – | – | – | – | –
RNASEH2B, A0A1B0GUE7 | – | -0.061 | – | – | -0.064 | – | – | – | – | – | – | – | – | – | – | – | – | 0.04 | 0.039 | -0.028
RBBP7 (UniProt C9J7L0) | – | – | – | – | – | – | – | – | – | – | – | – | – | – | – | – | – | 0.089 | – | -0.058
